HT1080-NT tox – qHTS for induction of synthetic lethality in tumor cells producing 2HG: qHTS for the HT-1080-NT fibrosarcoma cell line; HT-1080-NT fibrosarcoma viability, CellTiter-Glo ATP luminescence, 48 h; Potency, µM (series often up to 46.1 µM), for the others: at the highest dose activity, negative = less viability, hits mostly cytotoxic; 360,000 tested, 1.6% active;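 further: NT is the 2HG producing partner of a matched IDH1 knockdown line; 0% = DMSO-treated cells and -100% = media-only wells without cells; nearly all actives have a fitted effect of over 55% in size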
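Fibrosarcoma NT cells, 750 per well in 5% FBS RPMI, were exposed to compound for 48 hours. Viability: CellTiter-Glo luminescence.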
KB-V1 cytotox – qHTS assay for MDR1-selective chemotherapeutics: Primary screen using the drug-selected MDR subline cells KB-V1; KB-V1 MDR cells viability, CellTiter-Glo, 72 h; Potency, µM (highest dose often 46.1 µM), most hits filed as cytotoxic; 400,000 tested, 3.4% active; AID 1347076, 2019; further: nearly all actives have a fitted effect of over 60% in size
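Compound-treated KB-V1 multidrug-resistant cells, 72 h, 37 degrees C; viability by CellTiter-Glo. Fitted qHTS curves give the values.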
DT40 TDP1 no CPT – qHTS for Inhibitors of human tyrosyl-DNA phosphodiesterase 1 (TDP1): qHTS in cells in absence of CPT. 420,000 tested, 15% active. Potency, µM (series often up to 46.2 µM), for the others: top-dose activity change, negative = growth inhibition, usual class: inhibitors. DT40 Tdp1-/- hTDP1 cells, no CPT, ATP luminescence, 48 h. AID 686978, 2013; further: nearly all actives have a fitted effect of over 55% in size
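Seeded 400 DT40-hTDP1 cells/well (vehicle DMSO, no 20 nM CPT); pinned compounds; ≥48 hr at 37 °C; CellTiter-Glo luminescence as viability measure.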
HT1080 IDH1KD tx – qHTS for induction of synthetic lethality in tumor cells producing 2HG: qHTS for the HT-1080-IDH1KD cell line; Potency, µM (top dose mostly 46.1 µM), inactives show top-dose activity, negative = toxicity, usual class: cytotoxic; HT-1080 IDH1 knockdown viability, ATP luminescence, 48 h; 360,000 tested, 2% active;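 further: 0% = DMSO wells and -100% = cell-free medium wells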
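HT-1080-IDH1KD cells (IDH1 knocked down), 750/well in RPMI with 5% FBS, treated with compound 48 h at 37 degrees C. Viability by CellTiter-Glo luminescence, normalised to DMSO and no-cell wells; concentration-response curves classed.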
DT40 TDP1 CPT – qHTS for Inhibitors of human tyrosyl-DNA phosphodiesterase 1 (TDP1): qHTS in cells in presence of CPT; chicken DT40 Tdp1-/-;hTDP1 cells + 20 nM CPT, ATP luminescence, 48 h; Potency, µM (top dose mostly 46.2 µM), without a hit: at the highest dose activity change, negative = growth inhibition, actives largely listed as inhibitors; 420,000 tested, 12% active; AID 686979, 2013; further: nearly all actives have a fitted effect of over 55% in size
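Cell growth measured by CellTiter-Glo luminescence after a minimum 48 h, 37 C compound exposure with 20 nM CPT in Tdp1-knockout DT40 cells stably expressing hTDP1, seeded 400/well; qHTS titration format.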
KB-3-1 tox – qHTS assay for MDR1-selective chemotherapeutics: Primary screen using the parental adenocarcinoma cell KB-3-1; KB-3-1 viability, CellTiter-Glo ATP luminescence, 72 h; Potency, µM (titrated, usually from 46.1 µM), usual class: cytotoxic; 400,000 tested, 1.4% active; further: nearly all actives have a fitted effect of over 60% in size
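Parental KB-3-1 viability, qHTS format: 72 h compound exposure, 37 °C; CellTiter-Glo; media-only wells and DMSO plates as controls; concentration-effect fits on corrected data.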
Starred values were filed as active, the others as inactive; i = inactive; ? = inconclusive; nt = no result shown. The list is not random: actives were taken first. Their share in the collection is about 19%. The call rests on the fitted dose curve; in most records, active means well fitted curve in the direction sought with a large enough effect; inconclusive means small, poorly fitted or top-dose-only effect, or another doubt; inactive means no such curve, though single readings can be large; an effect the other way counts as inactive or inconclusive. Unless noted, on the % scale 0 is the no-effect control and ±100 the full control effect; potency means the concentration at half of the fitted maximal effect.

SMILES	HT1080-NT tox	KB-V1 cytotox	DT40 TDP1 no CPT	HT1080 IDH1KD tx	DT40 TDP1 CPT	KB-3-1 tox
COc1ccc(CNC(=O)CCCN2C(=O)CCn3nc(-c4cn(C)c5ccccc45)cc32)cc1	nt	i	?	nt	-27%	i
COc1ccc(Nc2cc(C)nc(-n3nc(C)cc3C)n2)cc1Cl	nt	nt	0.15µM*	nt	0.37µM*	nt
Cc1noc(C)c1CSCC(=O)Nc1ccc(S(=O)(=O)C(F)F)cc1	-1%	i	-28%	6%	-13%	i
COc1ccccc1NC(=O)C1CCN(S(=O)(=O)c2cn(C)cn2)CC1	nt	nt	-11%	nt	-1%	nt
Cc1sc(NC(=O)c2ccc(F)cc2)c(CN2CCCCCC2)c1C	-2%	?	13µM*	-8%	13µM*	i
Oc1ccc(/C(Cc2ccccn2)=N\Nc2ccccc2)c(O)c1	?	?	?	9.2µM*	?	i
COc1cc(/C=C2/C(=N)N3C(c4ccccc4)=CSC3=NC2=O)ccc1OCC(=O)O	14%	i	15µM*	16%	21µM*	i
C=C(C)Cn1c(NCCC)nc2c1c(=O)n(C)c(=O)n2C	-2%	i	?	0%	?	i
COc1ccc2c(c1)c(=O)c(S(=O)(=O)c1ccc(F)cc1)cn2Cc1ccccc1Cl	nt	i	0.23µM*	nt	0.26µM*	i
COc1cc(-c2cc(OC)c3c(C)oc(C)c3c(=O)c2)ccc1OC(=O)c1ccccc1C	nt	nt	8.2µM*	nt	5.2µM*	nt
CC(=O)Nc1cccc(OCc2ccc(S(=O)(=O)Cc3ccccc3)cc2)c1	-1%	18µM*	21µM*	-7%	?	i
COc1ccc(NC(=O)CCCN2C(=O)CCn3nc(-c4cn(C)c5ccccc45)cc32)cc1	nt	i	18µM*	nt	23µM*	i
CCOc1ccccc1CNc1nc2nc(C)cc(C)n2n1	nt	i	-24%	nt	?	i
COCCn1c(SCC(=O)NCC(c2ccccc2)N(C)C)nc2sc3c(c2c1=O)CCC3 (stereo not drawn)	-8%	i	-18%	-11%	-6%	i
CCC1(c2ccccc2)CN(C)C1=O (stereo not drawn)	1%	i	-13%	-1%	3%	i
CCOC(=O)c1ccc(NC(=O)c2cccc(S(=O)(=O)N3CCN(C(C)=O)CC3)c2)cc1	-6%	i	13µM*	-1%	?	i
Cc1ccc(CNC(=O)C2CCN(S(=O)(=O)c3c(C)noc3/C=C/c3cccs3)CC2)cc1	nt	nt	?	nt	21µM*	nt

High-throughput results (PubChem BioAssay)
